Screening results as filed in PubChem BioAssay.
MCF10A rerep: A quantitative high throughput screen for small molecules that induce DNA re-replication in MCF 10a normal breast cells; MCF 10A DNA re-replication, Hoechst nuclear intensity, 48 h; Potency, µM (titrated, usually from 46.1 µM), inactives show at the top dose activity, positive = re-replication, actives largely listed as activators; 2.9% of 350,000 active; AID 624296, 2012; note: % of control where 0% means no effect; nearly all actives have a fitted effect of over 50% in size
KB-3-1 cytotox: qHTS assay for MDR1-selective chemotherapeutics: Primary screen using the parental adenocarcinoma cell KB-3-1; KB-3-1 viability, CellTiter-Glo ATP luminescence, 72 h; Potency, µM (titrated, usually from 46.1 µM), hits mostly cytotoxic; 1.4% of 400,000 active; note: % is set by controls: 0 for no effect and ±100 for the full control effect; nearly all actives have a fitted effect of over 60% in size
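KB-3-1 cells, DMEM (no phenol red) + 10% FBS; compound by pin transfer, 72 h, 37 °C. Readout: CellTiter-Glo luminescence after 10 min. Data normalized, curve-fitted.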
KB-V1 cytotox: qHTS assay for MDR1-selective chemotherapeutics: Primary screen using the drug-selected MDR subline cells KB-V1 | AID 1347076, 2019 | Potency, µM (series often up to 46.1 µM), usual class: cytotoxic | KB-V1 MDR cells viability, CellTiter-Glo, 72 h | 3.4% of 400,000 active; note: % is set by controls: 0 for no effect and ±100 for the full control effect; nearly all actives have a fitted effect of over 60% in size
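Luminescent ATP read-out (CellTiter-Glo, 10 min) measures survival of drug-selected KB-V1 MDR cells after 72 h, 37 degrees C compound exposure. Medium: phenol-red-free DMEM, 10% FBS. Values from fitted concentration-response curves.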
ALOX12 inh: Primary qHTS assay for inhibitors of human arachidonate 12S-lipoxygenase (ALOX12): Round 2; Polyunsaturated fatty acid lipoxygenase ALOX12 (Homo sapiens), P18054; purified 12hLO, xylenol orange hydroperoxide absorbance; Potency, µM (doses to about 108 µM), inactives show at the top dose activity change, negative = inhibition, most hits filed as inhibitors; 1.1% of 580,000 active; AID 1671190, 2021; note: % is set by controls: 0 for no effect and ±100 for the full control effect
Target sequence (P18054 whole entry, looked up): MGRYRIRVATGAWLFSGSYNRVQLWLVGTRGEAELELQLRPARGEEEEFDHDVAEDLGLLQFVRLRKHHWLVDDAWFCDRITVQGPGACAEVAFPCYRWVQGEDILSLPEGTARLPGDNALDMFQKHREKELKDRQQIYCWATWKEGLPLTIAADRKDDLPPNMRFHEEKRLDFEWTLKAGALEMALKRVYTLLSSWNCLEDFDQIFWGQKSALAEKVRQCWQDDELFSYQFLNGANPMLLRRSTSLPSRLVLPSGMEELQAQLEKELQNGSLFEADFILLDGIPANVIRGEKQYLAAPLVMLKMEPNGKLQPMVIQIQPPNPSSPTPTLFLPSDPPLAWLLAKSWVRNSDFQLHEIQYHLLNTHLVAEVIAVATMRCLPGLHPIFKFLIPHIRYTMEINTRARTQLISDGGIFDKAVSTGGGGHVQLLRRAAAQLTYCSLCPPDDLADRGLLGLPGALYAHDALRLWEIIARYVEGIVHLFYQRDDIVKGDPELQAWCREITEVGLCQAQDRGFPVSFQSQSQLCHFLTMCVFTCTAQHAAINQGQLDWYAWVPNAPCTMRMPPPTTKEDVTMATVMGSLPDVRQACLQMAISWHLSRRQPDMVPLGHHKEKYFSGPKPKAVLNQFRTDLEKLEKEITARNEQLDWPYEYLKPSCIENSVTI
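Purified human 12hLO at 150 nM in 25 mM Hepes, 0.01% Triton X-100, pH 7.0, preincubated 15 min at room temperature with compound. Reaction started with 40 uM arachidonic acid, 30 min at room temperature. Hydroperoxide measured by Fe-xylenol orange, 573/405 nm absorbance ratio.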
PINK1 modulator: A Quantitative High throughput Screen to Identify Chemical Modulators of PINK1 Expression; PINK1 immunofluorescence, high-content cytometry, 24 h; Potency, µM (top dose mostly 76.6 µM), inactives show top-dose activation (PINK1 increase), most hits filed as activators; 0.2% of 410,000 active; AID 624263, 2012; active = well fitted activation curve with a large enough effect; inconclusive = small, poorly fitted or top-dose-only effect; cell line not stated here; note: % of control where 0% means no effect; nearly all actives have a fitted effect of over 65% in size
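PINK1 protein level read as immunofluorescence by microplate cytometer in a fixed, stained stable cell line after 24 h exposure to five compound concentrations, with CCCP as control.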
SW480 rerep: A quantitative high throughput screen for small molecules that induce DNA re-replication in SW480 colon adenocarcinoma cells; SW480 DNA re-replication, Hoechst DNA content imaging, 48 h; 1.8% of 340,000 active; Potency, µM (highest dose often 46.1 µM), for the others: top-dose re-replication activation, hits mostly activators; AID 624297, 2012; note: % of control where 0% means no effect; nearly all actives have a fitted effect of over 55% in size
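Compounds, transferred as 23 nL by pin tool, were incubated with cells for 48 hr; DNA content per nucleus was then quantified by Hoechst staining and fluorescence plate imaging.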
Active calls of the source: *; i = inactive; ? = inconclusive; . = not tested or not shown; [ ] = another dose, or the depositor's remark. In the library only some 5.8% were active in any assay of this set; here they are far more common. Unless noted, calls come from the whole dose curve; as a rule, active = well fitted curve in the direction sought with a large enough effect; inconclusive = small, poorly fitted or top-dose-only effect, or another doubt; inactive = no such curve, though single readings can be large; an effect the other way counts as inactive or inconclusive. Potency is the fitted concentration of half-maximal effect.

SMILES	MCF10A rerep	KB-3-1 cytotox	KB-V1 cytotox	ALOX12 inh	PINK1 modulator	SW480 rerep
COC(=O)C1=C(c2cc3ccccc3s2)C[C@@H]2CC[C@H]1N2C(=O)NCc1ccc(C(F)(F)F)cc1	?	?	18.4µM*	?	3.3%	-6.9%
COc1cccc(C(c2nnnn2Cc2ccccc2)N2CCC(n3c(=O)[nH]c4ccccc43)CC2)c1OC (configuration not stated)	.	?	18.4µM*	-23.9%	-0.9%	.
Cc1ccc2c(c1Cl)NC(C(=O)O)C1CC(Sc3ccccc3[N+](=O)[O-])C(Cl)C21 (configuration not stated)	8.1%	i	i	.	-1.1%	-6.5%
CCOC(=O)C1=CC(=C2C(=O)N(CC)C(=S)N(CC)C2=O)c2ccccc2O1	?	i	i	17.8µM*	-1.3%	14.8%
COC(=O)C1=C(c2cc3ccccc3s2)C[C@@H]2CC[C@H]1N2C(=O)NCC1CC1	27.7%	i	i	?	0.6%	-1.7%
NC(=O)c1sc2nc3c(c(-c4cccs4)c2c1N)CCCC3	?	.	.	.	.	-422.5%
O=c1cc(C(F)(F)F)c2cc3c4c(c2o1)CCCN4CCC3	10.3µM*	i	i	0.1%	-1.3%	?
COC(=O)C1=C(c2ccccc2OCc2ccccc2)C[C@@H]2CC[C@H]1N2C(=O)NCc1ccc(C(F)(F)F)cc1	11.1%	?	i	6.7%	0.3%	11.9%
O=C(COc1ccccc1)N1CCN(Cc2c[nH]c3ccccc23)CC1	0.6%	i	i	-20.7%	-1.4%	-1.1%
CC[C@H]1CN2CC[C@H]1C[C@@H]2CNC(=O)Nc1cccc(C(F)(F)F)c1	.	.	.	21.7%[176 µM]	.	.
O[C@H]1[C@H](NCc2ccncc2)[C@H]2CO[C@H](O2)[C@@H]1N1CCOCC1	.	.	.	-22.6%[176 µM]	.	.
O=c1[nH]c2ccccc2n1C1CCN(C(c2ccccc2)c2nnnn2-c2ccc3c(c2)OCCO3)CC1 (configuration not stated)	.	?	16.4µM*	-25.2%	-0.9%	.
